Our source for the inhibition values is ChEMBL document CHEMBL1961873, “Compounds: GSK PKIS; Assays: Nanosyn kinase panel” (2012).

Structures are written as SMILES.

Assay [1] deals with Sphingosine kinase 1 (Homo sapiens) (UniProt Q9NYA1). Particulars: at 1 µM.
In assay [2] the target is T1, Sphingosine kinase 2 (Homo sapiens) (UniProt Q9NRA0).
T1 sequence (whole entry): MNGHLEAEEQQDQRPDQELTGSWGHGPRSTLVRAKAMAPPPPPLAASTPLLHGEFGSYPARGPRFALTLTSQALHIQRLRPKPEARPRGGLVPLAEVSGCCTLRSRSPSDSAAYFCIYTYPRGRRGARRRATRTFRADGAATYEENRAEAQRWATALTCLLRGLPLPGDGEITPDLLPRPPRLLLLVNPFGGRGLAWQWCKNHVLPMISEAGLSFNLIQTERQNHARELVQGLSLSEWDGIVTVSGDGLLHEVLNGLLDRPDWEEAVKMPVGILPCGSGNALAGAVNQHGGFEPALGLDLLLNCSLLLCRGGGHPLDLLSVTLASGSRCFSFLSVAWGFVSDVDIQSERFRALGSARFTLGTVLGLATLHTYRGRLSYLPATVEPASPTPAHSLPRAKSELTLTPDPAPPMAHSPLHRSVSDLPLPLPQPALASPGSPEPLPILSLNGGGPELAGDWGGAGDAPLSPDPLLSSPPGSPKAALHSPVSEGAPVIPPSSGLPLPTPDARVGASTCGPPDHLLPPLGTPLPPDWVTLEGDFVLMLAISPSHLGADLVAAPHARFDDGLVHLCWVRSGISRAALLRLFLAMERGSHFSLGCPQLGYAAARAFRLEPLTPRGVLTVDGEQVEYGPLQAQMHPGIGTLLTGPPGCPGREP
Particulars: at 0.1 µM.

Assay [3] addresses T1, Sphingosine kinase 2 (Homo sapiens). Particulars: at 1 µM.
Assay [4] addresses Casein kinase II subunit alpha (Homo sapiens) (UniProt P68400). Particulars: at 0.1 µM.
The target is the same in assay [5]. Particulars: at 1 µM.
In assay [6] the target is T2, Inhibitor of nuclear factor kappa-B kinase subunit alpha (Homo sapiens) (UniProt O15111).
T2 sequence (whole entry): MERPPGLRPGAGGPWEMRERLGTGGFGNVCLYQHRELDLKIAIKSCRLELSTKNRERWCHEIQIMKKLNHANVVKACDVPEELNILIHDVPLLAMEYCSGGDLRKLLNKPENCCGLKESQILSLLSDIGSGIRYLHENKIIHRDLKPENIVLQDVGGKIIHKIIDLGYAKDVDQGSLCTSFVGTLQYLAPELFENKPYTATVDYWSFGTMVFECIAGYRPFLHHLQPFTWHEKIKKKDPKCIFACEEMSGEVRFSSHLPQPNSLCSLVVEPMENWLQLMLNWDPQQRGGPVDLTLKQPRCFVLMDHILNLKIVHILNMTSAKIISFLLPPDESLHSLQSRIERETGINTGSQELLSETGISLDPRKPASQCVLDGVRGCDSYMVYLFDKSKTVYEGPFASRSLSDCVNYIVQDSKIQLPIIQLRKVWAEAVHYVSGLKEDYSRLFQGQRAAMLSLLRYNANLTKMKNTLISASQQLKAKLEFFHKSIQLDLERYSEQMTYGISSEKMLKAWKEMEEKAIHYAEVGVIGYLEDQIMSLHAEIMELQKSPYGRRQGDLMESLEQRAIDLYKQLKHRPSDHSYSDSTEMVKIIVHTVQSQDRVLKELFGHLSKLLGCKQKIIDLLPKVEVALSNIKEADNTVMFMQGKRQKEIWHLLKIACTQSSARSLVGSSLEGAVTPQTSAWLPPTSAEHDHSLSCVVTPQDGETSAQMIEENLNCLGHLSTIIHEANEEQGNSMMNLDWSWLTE
Particulars: at 0.1 µM.

Assay [7] addresses T2, Inhibitor of nuclear factor kappa-B kinase subunit alpha (Homo sapiens). The conditions noted are these: at 1 µM.
For assay [8], the target named is T3, Inhibitor of nuclear factor kappa-B kinase subunit beta (Homo sapiens) (UniProt O14920).
T3 sequence (whole entry): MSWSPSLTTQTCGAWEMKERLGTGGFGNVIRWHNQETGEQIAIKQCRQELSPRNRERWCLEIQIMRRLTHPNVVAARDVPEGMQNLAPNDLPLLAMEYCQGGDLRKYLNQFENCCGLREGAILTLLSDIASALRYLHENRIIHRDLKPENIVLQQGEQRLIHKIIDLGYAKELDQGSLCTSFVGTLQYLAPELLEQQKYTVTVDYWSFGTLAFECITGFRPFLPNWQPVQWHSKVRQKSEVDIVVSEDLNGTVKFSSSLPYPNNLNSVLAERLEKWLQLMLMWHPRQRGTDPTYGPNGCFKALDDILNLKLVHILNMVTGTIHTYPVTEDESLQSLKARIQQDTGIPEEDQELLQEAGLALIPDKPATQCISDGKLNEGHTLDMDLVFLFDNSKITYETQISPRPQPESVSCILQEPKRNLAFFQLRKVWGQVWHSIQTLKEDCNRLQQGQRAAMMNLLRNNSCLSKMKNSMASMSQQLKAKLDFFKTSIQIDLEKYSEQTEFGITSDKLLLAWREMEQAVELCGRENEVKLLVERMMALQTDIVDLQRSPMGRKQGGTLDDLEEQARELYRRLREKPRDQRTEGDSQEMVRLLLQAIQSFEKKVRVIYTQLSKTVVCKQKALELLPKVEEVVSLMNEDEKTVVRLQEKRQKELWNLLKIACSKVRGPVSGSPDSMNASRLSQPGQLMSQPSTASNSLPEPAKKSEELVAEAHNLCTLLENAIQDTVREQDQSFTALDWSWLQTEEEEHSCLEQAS
The conditions noted are these: at 0.1 µM.

The target in assay [9] is T3, Inhibitor of nuclear factor kappa-B kinase subunit beta (Homo sapiens). The conditions noted are these: at 1 µM.
Assay [10] deals with T4, Inhibitor of nuclear factor kappa-B kinase subunit epsilon (Homo sapiens) (UniProt Q14164).
T4 sequence (whole entry): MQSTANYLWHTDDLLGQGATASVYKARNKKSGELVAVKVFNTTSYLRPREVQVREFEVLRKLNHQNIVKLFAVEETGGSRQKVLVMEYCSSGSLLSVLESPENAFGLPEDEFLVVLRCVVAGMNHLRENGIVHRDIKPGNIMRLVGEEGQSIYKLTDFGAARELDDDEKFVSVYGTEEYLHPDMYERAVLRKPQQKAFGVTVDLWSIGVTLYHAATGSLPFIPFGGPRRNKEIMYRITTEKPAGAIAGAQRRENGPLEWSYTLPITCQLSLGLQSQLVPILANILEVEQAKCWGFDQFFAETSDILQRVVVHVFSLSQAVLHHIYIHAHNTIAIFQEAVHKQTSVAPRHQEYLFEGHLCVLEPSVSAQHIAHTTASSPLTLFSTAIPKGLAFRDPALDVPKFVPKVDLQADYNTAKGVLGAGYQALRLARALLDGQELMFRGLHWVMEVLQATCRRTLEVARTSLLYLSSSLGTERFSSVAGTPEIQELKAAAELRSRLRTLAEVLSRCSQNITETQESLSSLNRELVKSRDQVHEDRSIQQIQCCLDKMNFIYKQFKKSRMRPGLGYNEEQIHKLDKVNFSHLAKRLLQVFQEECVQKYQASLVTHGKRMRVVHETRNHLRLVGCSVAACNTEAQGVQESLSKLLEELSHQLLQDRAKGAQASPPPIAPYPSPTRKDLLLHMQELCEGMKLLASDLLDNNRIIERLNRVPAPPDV
The conditions noted are these: at 0.1 µM.

Assay [11] has as its target T4, Inhibitor of nuclear factor kappa-B kinase subunit epsilon (Homo sapiens). Particulars: at 1 µM.
The target in assay [12] is T5, Serine/threonine-protein kinase Nek1 (Homo sapiens) (UniProt Q96PY6).
T5 sequence (whole entry): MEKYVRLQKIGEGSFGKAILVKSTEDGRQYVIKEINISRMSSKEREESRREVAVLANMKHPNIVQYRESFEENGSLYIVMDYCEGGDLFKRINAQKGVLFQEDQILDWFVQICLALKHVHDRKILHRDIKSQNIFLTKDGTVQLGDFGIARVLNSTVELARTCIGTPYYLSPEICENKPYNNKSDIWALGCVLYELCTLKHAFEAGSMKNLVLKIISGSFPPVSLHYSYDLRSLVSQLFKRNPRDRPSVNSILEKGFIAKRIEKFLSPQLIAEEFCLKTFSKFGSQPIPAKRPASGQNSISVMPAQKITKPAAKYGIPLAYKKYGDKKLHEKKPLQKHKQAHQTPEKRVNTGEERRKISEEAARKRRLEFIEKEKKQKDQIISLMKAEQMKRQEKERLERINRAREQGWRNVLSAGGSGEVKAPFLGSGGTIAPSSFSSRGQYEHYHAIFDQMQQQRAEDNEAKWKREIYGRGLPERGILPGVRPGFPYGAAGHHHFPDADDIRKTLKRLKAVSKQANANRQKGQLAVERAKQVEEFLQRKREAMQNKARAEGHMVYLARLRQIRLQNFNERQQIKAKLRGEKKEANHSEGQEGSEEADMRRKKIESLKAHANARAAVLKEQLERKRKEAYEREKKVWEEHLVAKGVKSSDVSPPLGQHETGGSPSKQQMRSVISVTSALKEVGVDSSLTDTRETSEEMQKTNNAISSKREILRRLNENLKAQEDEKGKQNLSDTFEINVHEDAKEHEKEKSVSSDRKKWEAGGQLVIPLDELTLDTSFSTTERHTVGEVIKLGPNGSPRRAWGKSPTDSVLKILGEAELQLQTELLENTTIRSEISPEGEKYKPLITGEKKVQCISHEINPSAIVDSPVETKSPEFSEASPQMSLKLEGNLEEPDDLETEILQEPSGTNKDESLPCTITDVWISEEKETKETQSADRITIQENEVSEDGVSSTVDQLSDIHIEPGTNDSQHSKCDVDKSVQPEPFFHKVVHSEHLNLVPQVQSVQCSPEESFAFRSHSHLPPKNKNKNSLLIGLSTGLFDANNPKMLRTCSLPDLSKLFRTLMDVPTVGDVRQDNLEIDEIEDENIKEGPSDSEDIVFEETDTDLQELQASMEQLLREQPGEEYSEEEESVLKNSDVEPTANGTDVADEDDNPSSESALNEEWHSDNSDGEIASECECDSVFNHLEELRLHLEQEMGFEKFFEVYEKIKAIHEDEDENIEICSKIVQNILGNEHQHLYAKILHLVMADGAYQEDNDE
Particulars: at 0.1 µM.

For assay [13], the target named is T5, Serine/threonine-protein kinase Nek1 (Homo sapiens). The conditions noted are these: at 1 µM.
In assay [14] the target is T6, Serine/threonine-protein kinase Nek2 (Homo sapiens) (UniProt P51955).
T6 sequence (whole entry): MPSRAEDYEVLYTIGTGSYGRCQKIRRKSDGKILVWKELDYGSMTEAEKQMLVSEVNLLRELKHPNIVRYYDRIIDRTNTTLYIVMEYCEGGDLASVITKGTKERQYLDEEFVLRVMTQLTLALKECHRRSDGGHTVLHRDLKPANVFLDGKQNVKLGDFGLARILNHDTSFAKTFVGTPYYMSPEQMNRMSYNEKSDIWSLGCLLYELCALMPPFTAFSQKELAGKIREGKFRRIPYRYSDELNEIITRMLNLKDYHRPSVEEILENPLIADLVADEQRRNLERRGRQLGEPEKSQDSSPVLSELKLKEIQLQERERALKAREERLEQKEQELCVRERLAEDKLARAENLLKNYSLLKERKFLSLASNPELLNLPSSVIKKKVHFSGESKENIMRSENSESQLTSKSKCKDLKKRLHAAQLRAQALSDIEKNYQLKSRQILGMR
Particulars: at 0.1 µM.

Assay [15] has as its target T6, Serine/threonine-protein kinase Nek2 (Homo sapiens). The conditions noted are these: at 1 µM.
The target in assay [16] is Serine/threonine-protein kinase Nek6 (Homo sapiens) (UniProt Q9HC98). The conditions noted are these: at 0.1 µM.
Sequence of Serine/threonine-protein kinase Nek6 (Homo sapiens) (Q9HC98 whole entry): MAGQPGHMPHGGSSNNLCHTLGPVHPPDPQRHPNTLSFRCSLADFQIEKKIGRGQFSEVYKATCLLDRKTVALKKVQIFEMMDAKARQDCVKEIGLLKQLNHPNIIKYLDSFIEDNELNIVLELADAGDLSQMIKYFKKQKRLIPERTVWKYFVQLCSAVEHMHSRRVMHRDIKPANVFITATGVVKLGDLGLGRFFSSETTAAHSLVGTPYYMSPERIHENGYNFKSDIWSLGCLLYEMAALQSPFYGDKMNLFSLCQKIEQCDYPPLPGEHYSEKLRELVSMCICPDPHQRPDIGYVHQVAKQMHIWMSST
Assay [17] has the same target. The conditions noted are these: at 1 µM.
Assay [18] has as its target Serine/threonine-protein kinase Nek7 (Homo sapiens) (UniProt Q8TDX7). Particulars: at 0.1 µM.
Assay [19] has the same target. The conditions noted are these: at 1 µM.
The target of assay [20] is T7, Serine/threonine-protein kinase Nek9 (Homo sapiens) (UniProt Q8TD19).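 Note: reported value is the mean percent inhibition of NEK9.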
T7 sequence (whole entry): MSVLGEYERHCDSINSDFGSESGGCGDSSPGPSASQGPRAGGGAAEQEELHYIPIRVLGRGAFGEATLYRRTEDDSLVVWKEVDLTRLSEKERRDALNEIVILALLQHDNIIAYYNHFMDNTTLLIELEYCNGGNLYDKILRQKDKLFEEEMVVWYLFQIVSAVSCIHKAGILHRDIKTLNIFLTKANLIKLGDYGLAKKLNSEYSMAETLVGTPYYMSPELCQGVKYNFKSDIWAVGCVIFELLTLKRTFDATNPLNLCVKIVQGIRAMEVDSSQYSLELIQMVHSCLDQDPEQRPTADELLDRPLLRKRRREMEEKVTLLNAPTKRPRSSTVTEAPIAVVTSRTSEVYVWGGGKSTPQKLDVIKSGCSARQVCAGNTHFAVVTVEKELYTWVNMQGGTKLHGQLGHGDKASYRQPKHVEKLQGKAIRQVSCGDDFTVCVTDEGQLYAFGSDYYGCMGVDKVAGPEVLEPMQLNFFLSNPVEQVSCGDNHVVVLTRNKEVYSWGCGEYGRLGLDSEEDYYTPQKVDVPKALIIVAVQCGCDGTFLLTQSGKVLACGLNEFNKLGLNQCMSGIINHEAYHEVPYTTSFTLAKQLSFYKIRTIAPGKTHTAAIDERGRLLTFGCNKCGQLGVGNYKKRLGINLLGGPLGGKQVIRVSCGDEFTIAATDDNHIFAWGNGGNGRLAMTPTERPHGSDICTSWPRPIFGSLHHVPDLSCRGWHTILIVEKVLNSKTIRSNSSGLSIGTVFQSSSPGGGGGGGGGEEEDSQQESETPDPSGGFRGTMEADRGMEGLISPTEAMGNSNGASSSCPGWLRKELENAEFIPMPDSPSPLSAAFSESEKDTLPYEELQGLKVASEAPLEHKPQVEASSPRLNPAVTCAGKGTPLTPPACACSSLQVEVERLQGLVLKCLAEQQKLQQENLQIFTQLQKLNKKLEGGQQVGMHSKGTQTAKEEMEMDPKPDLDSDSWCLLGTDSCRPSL
Particulars: at 0.1 µM.

Sequence of Casein kinase II subunit alpha (Homo sapiens) (P68400 whole entry, looked up): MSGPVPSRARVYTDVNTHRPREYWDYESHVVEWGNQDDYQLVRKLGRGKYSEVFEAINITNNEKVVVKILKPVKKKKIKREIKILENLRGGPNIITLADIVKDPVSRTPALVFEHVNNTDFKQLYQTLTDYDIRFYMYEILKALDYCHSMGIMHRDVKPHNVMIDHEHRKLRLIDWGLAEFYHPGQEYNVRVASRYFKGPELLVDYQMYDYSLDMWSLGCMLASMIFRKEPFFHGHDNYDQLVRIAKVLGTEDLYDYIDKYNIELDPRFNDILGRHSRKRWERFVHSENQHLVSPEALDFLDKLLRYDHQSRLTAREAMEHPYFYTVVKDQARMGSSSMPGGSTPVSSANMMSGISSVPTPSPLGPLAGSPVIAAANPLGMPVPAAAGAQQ
Sequence of Serine/threonine-protein kinase Nek7 (Homo sapiens) (Q8TDX7 whole entry, looked up): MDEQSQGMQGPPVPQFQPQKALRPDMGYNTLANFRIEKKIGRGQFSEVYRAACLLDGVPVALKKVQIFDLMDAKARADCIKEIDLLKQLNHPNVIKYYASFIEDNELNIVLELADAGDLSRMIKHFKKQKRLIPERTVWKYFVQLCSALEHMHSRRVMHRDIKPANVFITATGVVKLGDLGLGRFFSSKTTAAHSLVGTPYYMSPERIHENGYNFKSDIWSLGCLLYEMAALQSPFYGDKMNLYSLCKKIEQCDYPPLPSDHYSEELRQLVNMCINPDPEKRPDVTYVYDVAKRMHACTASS
Sequence of Sphingosine kinase 1 (Homo sapiens) (Q9NYA1 whole entry): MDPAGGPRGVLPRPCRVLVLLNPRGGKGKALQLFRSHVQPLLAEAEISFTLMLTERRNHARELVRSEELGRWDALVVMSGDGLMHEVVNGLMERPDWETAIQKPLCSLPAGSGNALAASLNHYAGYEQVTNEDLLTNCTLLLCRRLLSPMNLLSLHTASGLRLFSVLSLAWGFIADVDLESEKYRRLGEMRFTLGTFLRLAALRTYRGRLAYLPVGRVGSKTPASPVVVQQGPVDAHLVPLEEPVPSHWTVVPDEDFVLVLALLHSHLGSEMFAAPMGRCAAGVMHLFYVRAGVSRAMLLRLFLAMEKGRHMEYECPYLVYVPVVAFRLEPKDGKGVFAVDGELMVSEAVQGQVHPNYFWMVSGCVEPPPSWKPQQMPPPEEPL

As for `CN(c1ccc(NC(=O)NCCN2CCOCC2)cc1)c1ccnc(Nc2ccc(CS(C)(=O)=O)cc2)n1`, the inhibition (usually how much of the control response was suppressed) in assay [1] was 7.75%; in assay [2] it was 0.36%; in [3] it was 0.38%; in assay [4] it was 5.71%; in [5], 11.9%; in [6] it was 10.9%. For the same compound, the inhibition in assay [7] came to 8%; in [8], 3.48%; in [9], 3.83%; in assay [10], 3.55%; in assay [11] it was 95.2%; in assay [12], 2.09%. Also, the inhibition in assay [13] was 4.64%; in [14] it was 2.52%; in [15], 1.94%; in [16], 3.82%; in assay [17] it was 3.91%; in [18] it was 3.06%. Further, the inhibition in assay [19] was found to be 3.17%; in assay [20] it was 5.2%.
